# Reference: PubChem BioAssay (NCI)
# This is part of a sample that, as a whole, favours compounds with a hit. Of some 83,000 tested, about 20% had one in any assay.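 Interpretation: 100, growth as untreated; towards 0, rising growth inhibition; 0, no net growth; 0 to -100, cell death. Compounds scoring below 10 were considered active.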 Unmarked numbers belong to inactive results. Calls of active or inactive are those of the source.
# How the values were obtained:
# Experiment in all cases: NCI-60 one-dose screen, 48 h (100 = growth as untreated, 0 = no growth, -100 = all killed)
# Settings in all cases: 10 µM
# [1] = tested on: RPMI-8226 leukemia
# [2] = tested on: OVCAR-8 ovarian
# [3] = tested on: OVCAR-5 ovarian
# [4] = tested on: OVCAR-4 ovarian
# [5] = tested on: SK-OV-3 ovarian
# [6] = tested on: IGROV1 ovarian
# [7] = tested on: HS 578T breast
# [8] = tested on: NCI/ADR-RES ovarian
# [9] = tested on: T-47D breast
# [10] = tested on: BT-549 breast
# [11] = tested on: MDA-MB-435 melanoma
# [12] = tested on: SW-620 colon
# [13] = tested on: MCF7 breast
# [14] = tested on: HCT-116 colon
# [15] = tested on: HCC-2998 colon
# [16] = tested on: KM12 colon
# [17] = tested on: OVCAR-3 ovarian
Structure (SMILES),growth [1],growth [2],growth [3],growth [4],growth [5],growth [6],growth [7],growth [8],growth [9],growth [10],growth [11],growth [12],growth [13],growth [14],growth [15],growth [16],growth [17]
O=S(=O)(NCCNc1nccc(-c2c(-c3ccc(F)cc3)nc3sccn23)n1)c1ccc2ccccc2c1,60.2%,69.6%,130%,96.2%,85.2%,49.4%,111%,84.4%,61.9%,92.5%,56.4%,97.5%,38.2%,61.8%,82.6%,75.6%,–
CCCCN(CCCC)CCCCCCCCC(O)c1cc2ccccc2c2ccccc12 (stereo unspecified),-7.55% (active),49.4%,74.8%,46.2%,80.7%,44.8%,73.7%,54.6%,31.7%,67.5%,67.3%,66.6%,28.7%,22.7%,61.5%,40.9%,–
Cc1cc(C)c(CCc2cc(C)c(C)cc2C)cc1C,102%,102%,103%,92.9%,114%,111%,–,107%,114%,–,98%,105%,105%,106%,101%,106%,114%
CCN(CCCCCCN1CC(=O)N(CCCCCCN(CC)Cc2ccccc2OC)CC1=O)Cc1ccccc1OC,30.3%,86.7%,68.9%,77.1%,102%,61.1%,–,70.9%,90.8%,87.8%,85.9%,–,83.6%,37.6%,–,65.5%,59.5%
Cc1ccc(N=Nc2c(N)nc(N)[nH]c2=O)cc1C,97.8%,104%,105%,105%,99.2%,92.6%,108%,103%,96%,98.5%,95.1%,102%,94.4%,96.8%,113%,111%,–
CCCCCCNC(=O)Oc1ccc(/C(=C(/CC)Cc2ccccc2)c2ccc(OCCN3CCCCC3)cc2)cc1,68.2%,81.6%,94%,69.9%,86.3%,91.1%,83.5%,81.8%,51.3%,97.4%,89%,79.1%,28.8%,62.8%,87.3%,84%,–
CC/C(=C(/c1ccc(OCCN(C)C)cc1)c1ccc(OC(=O)CCC(=O)c2c(C)[nH]c(/C=C3\N=C(c4ccc[nH]4)C=C3OC)c2C)cc1)c1ccccc1,-22.3% (active),22.8%,65.3%,37.4%,63.5%,27.6%,8.4% (active),20.7%,22.7%,48.4%,14%,-42% (active),-12.1% (active),5.92% (active),41.6%,–,–
O=C(CSSCC(=O)c1ccc(Cl)cc1)c1ccc(Cl)cc1,24.9%,47.8%,60.1%,85.8%,60%,78.9%,–,-13% (active),–,84.9%,47.9%,51.1%,86.7%,35.4%,63.1%,44.8%,78.4%
COc1cc(C(=C2O[C@@H]([C@H]3COC(C)(C)O3)[C@H]3OC(C)(C)O[C@@H]23)c2cc(OC)c(OC)c(OC)c2)cc(OC)c1OC,88.1%,108%,90.8%,108%,116%,137%,–,91.7%,95.7%,–,113%,–,103%,96.4%,–,107%,112%
Cc1cc(O)c(C(C)(C)C)cc1Sc1cc(C(C)(C)C)c(O)cc1C,12.8%,73.6%,90.4%,28.3%,65.3%,39.1%,–,30.7%,18.6%,65.9%,54.8%,–,34.7%,29%,–,47%,29.3%
COc1ccc(-c2nn(-c3cccc(NC(=O)c4cccc(C(F)(F)F)c4)c3)cc2-c2ccncc2)cc1Cl,6.49% (active),33%,55.8%,60.7%,37.8%,42.4%,24.9%,15.2%,18.6%,35%,-67.9% (active),36%,9.92% (active),14.5%,33.6%,15.4%,–
Nc1c(C(=O)Nc2ccccc2Cl)sc2nc3c(cc12)C(=O)CCC3,87.9%,100%,70.5%,84.4%,13.8%,62.9%,40.8%,57.2%,75%,61.2%,-53.3% (active),29%,16.1%,76.5%,63.2%,28.5%,–
COC(=O)C(=C\c1ccc2c(c1)OCO2)/C(=C/c1ccc2c(c1)OCO2)C(=O)OC,98.7%,103%,98.9%,106%,105%,87.1%,106%,96.4%,89.2%,95.5%,104%,110%,96.9%,92.9%,94.6%,102%,–
O=C(C[n+]1ccccc1)c1ccc2ccccc2c1,93.4%,89%,75.9%,86.3%,101%,105%,–,92%,87.2%,100%,102%,–,98.1%,91.2%,–,93.1%,95%
CN(C)c1ccc(Cc2ccc(N(C)C)cc2Cl)c(Cl)c1,81.1%,101%,99.6%,78.6%,103%,90.7%,–,101%,87.1%,136%,109%,91.2%,–,–,96.8%,90.4%,94.9%
Nc1c(C(=O)Nc2ccccc2)sc2nc3c(cc12)CCCC3,15.4%,33.6%,62%,49.9%,24.7%,30.5%,–,20.4%,47.3%,–,-30.6% (active),34.4%,15.6%,25.5%,24.5%,31.1%,-13.7% (active)
CCC(=O)N1C/C(=C/c2ccc(OC)cc2)C(=O)/C(=C/c2ccc(OC)cc2)C1,-15.8% (active),10.7%,96.1%,58.3%,40.8%,41.8%,9.81% (active),25%,57%,13.2%,-28.1% (active),-50.1% (active),-4.78% (active),-70.8% (active),-84% (active),–,–
O=C(N/N=C/c1ccccc1)C(Oc1ccccc1)c1ccccc1 (stereo unspecified),98.1%,100%,101%,102%,104%,98.9%,–,75.2%,–,105%,44%,96.2%,97.9%,87.2%,97.3%,84.5%,105%
COc1ccccc1CNCCN1C(=O)c2ccc3c4c(ccc(c24)C1=O)C(=O)N(CCNCc1ccccc1OC)C3=O,-67.7% (active),-77.7% (active),-52.6% (active),-99.7% (active),-79.6% (active),-72.5% (active),–,-62.6% (active),-65.8% (active),-94% (active),-80.2% (active),–,-69.2% (active),-92.6% (active),–,-96.6% (active),-78.5% (active)
COc1ccc2nc3ccccc3c(NCCNCC(C)O)c2c1 (stereo unspecified),-1.19% (active),-2.99% (active),1.61% (active),11.8%,-3.44% (active),4.2% (active),28.4%,73.6%,-3.73% (active),30.9%,1.44% (active),0.102% (active),4.08% (active),0.194% (active),-11.8% (active),9.48% (active),–
